Bioassay records deposited in PubChem BioAssay by several laboratories.
This is a sample that favours compounds with a hit; in the whole collection about 2.7% have one here.
bovine MsrA act: bovine methionine sulfoxide reductase A activation; purified bovine MsrA, absorbance read-out; activation, % at 10.6 µM; 0.3% of 360,000 active; AID 602163; in the data active = activation above about 7.5%
rCAG binder: binds r(CAG) RNA repeats; inhibition, % at 3 µM; 1.3% of 370,000 active; r(CAG) RNA repeat, TO-PRO-1 dye displacement fluorescence; AID 651821;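 active = inhibition above the plate cutoff, the mean of all test compounds on that plate plus 3 SD, cut at about 35% in these data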;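 also: higher means more dye released from RNA so lower well fluorescence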
NadD inh: NadD (S. aureus) enzyme inhibition; AID 602399; purified NadD enzyme, colorimetric absorbance read-out; 0.78% of 360,000 active; inhibition, % at 20 µM; in the data active = inhibition above about 26%
MsrA inhibitor: inhibits bovine methionine sulfoxide reductase A | purified bovine MsrA, absorbance read-out | inhibition, % at 15.5 µM | 0.75% of 360,000 active
MsrA inh confirm: bovine MsrA inhibition, confirmed; shares compounds with MsrA inhibitor; purified bovine MsrA, absorbance read-out; inhibition, % at 15.5 µM; 41% of 2,300 active; AID 651822;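 also: coupled to thioredoxin reductase with NADPH and selenocystamine and DMSO as substrate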
rCAG binder conf: r(CAG) RNA repeat binding, confirmation. shares compounds with rCAG binder. TO-PRO-1 dye displacement fluorescence. inhibition, % at 3 µM. 70% of 4,300 active. AID 652065;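 active = inhibition above a per-plate cutoff, the mean inhibition of sample wells plus 3 SD, cut at about 35% in these data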;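 also: loss of TO-PRO-1 fluorescence as compound displaces dye from 1x1 AA loop RNA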
DNA CAG counter: counter-screen for rCAG RNA binders: DNA CAG dye complex inhibitors; d(CAG) DNA oligo TO-PRO-1 dye displacement, fluorescence; inhibition, % at 3 µM; 94% of 4,300 active; shares compounds with rCAG binder; AID 652068;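 active = inhibition above its plate's cutoff, the mean test-well inhibition plus 3 SD, cut at about 4.8% in these data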;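 also: hits displace the dye from DNA and so lower well fluorescence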
Large screens that a line does not name were inactive (follow-up assays come after a bar, where shown). Rule as the data show it, unless noted: active = inhibition above about 4.5%; inactive = the rest.

CCc1nnc(NS(=O)(=O)c2ccc(N/C=C\C(=O)c3cccc4ccccc34)cc2)s1	rCAG binder 81.0 | rCAG binder conf 81.8 | DNA CAG counter 53.6
C#CCN(C[C@@H]1[C@@H](OC(=O)NC2CCCC2)[C@@H](OC(=O)NC2CCCC2)CN(C(=O)OC(C)C)N1C(=O)OC(C)C)S(=O)(=O)c1ccc(C)cc1	none
CNC(=O)C[C@H]1C(=O)N(c2ccc(Br)cc2)C[C@@H]1CSC	MsrA inhibitor 5.6 | MsrA inh confirm inactive
FC(F)(F)c1cc(Oc2ccc(Cl)cc2)nc(-c2ccccn2)n1	none
CCOC(=O)N1CCN(C2=C(NS(=O)(=O)c3ccc(Br)cc3)C(=O)c3ccccc3C2=O)CC1	none
Cc1cccc(C)c1Nc1n[nH]c(=S)s1	none
COc1cc(OC)cc(-c2c(-c3cccs3)c3cc(-c4ccc(SC)cc4)ccc3n2C)c1	none
O=C1C(Nc2ccccc2)=C(NS(=O)(=O)c2ccccc2)C(=O)c2ccccc21	none
CC(=O)Nc1c(-c2cc(=O)oc3cc(C)ccc23)oc2ccccc12	MsrA inhibitor 4.9 | MsrA inh confirm inactive
O=C1CC(=Nc2ccc([N+](=O)[O-])cc2)NN1c1c(Cl)cc(Cl)cc1Cl	rCAG binder 49 | rCAG binder conf 49 | DNA CAG counter 32
COc1cc(/C=N/NC(=O)C(Cc2c[nH]c3ccccc23)NC(=O)OCc2ccccc2)cc([N+](=O)[O-])c1O (stereo unspecified)	rCAG binder 83, NadD inh 42, MsrA inhibitor 5.8 | MsrA inh confirm 5.2 | rCAG binder conf 81 | DNA CAG counter 47
CCOc1cc(/C=C2\CN(C)C/C(=C\c3ccc(O)c(OCC)c3)C2=O)ccc1O	none
CCOC(=O)Nc1ccc(S(=O)(=O)NC2CCCCC2)cc1	none
N#CC(/C(=N/S(=O)(=O)c1cccs1)c1ccccc1)c1nc2ccccc2[nH]1 (stereo unspecified)	rCAG binder 42, MsrA inhibitor 5.0 | MsrA inh confirm 5.8 | rCAG binder conf inactive | DNA CAG counter inactive
CCCCOc1ccc(C(=O)N/C(=C/C=C/c2ccccc2)C(=O)O)cc1	rCAG binder 56, MsrA inhibitor 6.8 | MsrA inh confirm inactive | rCAG binder conf 54 | DNA CAG counter 19
CCN1CCN(C(=O)CS(=O)(=O)Cc2nc(-c3cccc(OC)c3)oc2C)CC1	none
O=[N+]([O-])c1ccccc1NC(=S)N/N=C/c1ccc(O)c(O)c1	rCAG binder 37, MsrA inhibitor 5.9 | MsrA inh confirm 7.3 | rCAG binder conf 43 | DNA CAG counter 23
O=C(COc1ccc2c(c1)OCO2)Nc1nccs1	none
CCOc1cc(S(=O)(=O)NCc2ccco2)c(OCC)cc1-n1cnnn1	MsrA inhibitor 7.7 | MsrA inh confirm inactive
O=c1[nH]c(=S)[nH]c2c1[C@H](CCc1cccc(Cl)c1)O[C@H](C1CCCC1)C2	none
CC(C)CNC(=O)c1cccc(NC(=O)c2ccc(Cl)c([N+](=O)[O-])c2)c1	none
COc1cccc2c(=O)c3c([nH]c12)OC(C)(C)C3	none
CN1CCN(c2ccc(S(=O)(=O)N3CCCCC3)cc2NC(=O)CSC(C)(C)C)CC1	none
Cc1c(C(=O)Nc2ccc(F)cc2)cn2c(nc3ccccc32)c1C#N	none
CNc1snc(C)c1C(=O)OC(C)C(=O)Nc1cccc(OC)c1 (stereo unspecified)	none
O=C(Cn1cc2c(n1)CCCC2)NCc1cccnc1	none
C=CCn1c(Sc2nnc(C)s2)nc2c1c(=O)[nH]c(=O)n2C	none
O=[N+]([O-])c1cc(/C=N/Nc2nc3ccccc3[nH]2)c(O)cc1O	rCAG binder 36, MsrA inhibitor 5.7 (no result: bovine MsrA act, NadD inh) | MsrA inh confirm 5.0 | rCAG binder conf inactive | DNA CAG counter 13
O=C(O)CC/C(=N\Nc1ccc(S(=O)(=O)N2CCOCC2)cc1[N+](=O)[O-])c1cccs1	rCAG binder 56, MsrA inhibitor 4.9 | MsrA inh confirm 4.7 | rCAG binder conf 59 | DNA CAG counter 23
Cc1ccc(N2C(=O)[C@@H]3[C@H](C2=O)[C@H]2C=CC=NN2[C@@H]3C(=O)Nc2ccc(Cl)cc2)cc1	none
COc1ccccc1NS(=O)(=O)c1cc([N+](=O)[O-])ccc1N/N=C/c1sc(N2CCOCC2)nc1-c1ccccc1	NadD inh 36.6, MsrA inhibitor 10.7 | MsrA inh confirm 7.0
CCC1(C)NC(=O)N(CC(=O)Nc2cc(C)on2)C1=O (stereo unspecified)	none
CCN(CC)S(=O)(=O)c1ccc(N/N=C/c2ccccc2OCC(=O)O)c([N+](=O)[O-])c1	rCAG binder 75, MsrA inhibitor 5.6 | MsrA inh confirm inactive | rCAG binder conf 75 | DNA CAG counter 36
CCCNC(=S)N(Cc1ccccc1)Cc1nc2ccccc2c(=O)[nH]1	MsrA inhibitor 47.0 | MsrA inh confirm inactive
O=c1oc2ccccc2c2c1ccc1ccccc12	MsrA inhibitor 6.2 | MsrA inh confirm 5.0
O=C(O)COc1ccc(/C=N/NC(=O)c2cccc3ccccc23)cc1	none
Cc1ccc([C@@H]2CC=C(C(=O)O)[C@H](c3ccc(Br)cc3)N2S(=O)(=O)c2ccc(C)cc2)cc1	rCAG binder 82 | rCAG binder conf 84 | DNA CAG counter 50
C/C(=N/NC(=O)c1ccncc1)c1ccccc1	none
Cc1ccc(/C=N\Nc2cn[nH]c(=O)c2Cl)cc1	MsrA inhibitor 7.8 | MsrA inh confirm 6.6
CCOc1ccc(NC(=O)Nc2nc(SCC)ns2)cc1	rCAG binder 65 | rCAG binder conf inactive | DNA CAG counter 18
CCc1nnc(NS(=O)(=O)c2ccc(NC(=O)c3ccc([N+](=O)[O-])s3)cc2)s1	rCAG binder 60.7 | rCAG binder conf 48.4 | DNA CAG counter 15.2
COc1cc2c(cc1OC)-c1cc(Nc3ccc4c(c3)OCCO4)nc(=O)n1CC2	MsrA inhibitor 5.1 | MsrA inh confirm inactive
Cn1ccc2c(N3CCCCCC3)cc3c(c21)C1CCC3C1 (stereo unspecified)	none
CN(CCC#N)C(=O)CSc1ncnc2sc(-c3ccccc3)cc12	none
O=C(N/N=C/c1cc(Br)cc(Br)c1O)c1ccncc1	none (no result: bovine MsrA act, NadD inh)
COc1ccc2cc3cc(C(=O)NCc4cccnc4)oc3nc2c1	MsrA inhibitor 5.6 | MsrA inh confirm inactive
